Measured values reported in PubChem BioAssay.
Records with an inconclusive call do not appear. The source made the active and inactive calls.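 The calls were made as follows, unless noted: active = normalized viability below 100% at a tested concentration; inactive = the rest.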

Legend:
[1] = viability loss in pontine glioma line – cell-based, SU-DIPG-XIII, MIPE4.0, CellTiter-Glo, qHTS, dose response (AID 1347061; cut-off not given, nearly all actives have AC50 up to about 37 µM;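 also: cells exposed to compound for 48 hours before readout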); conditions: CellTiter-Glo ATP luminescence
[2] = viability loss in pontine glioma line – cell-based, JHH-DIPG-1, MIPE4.0, CellTiter-Glo, qHTS, dose response (AID 1347062; cut-off not given, nearly all actives have AC50 up to about 27 µM;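 also: cells exposed to compound for two days before readout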); conditions: JHH-DIPG-1 viability, CellTiter-Glo ATP luminescence
[3] = viability loss in pontine glioma line – cell-based, SU-DIPG-IV, MIPE4.0, CellTiter-Glo, qHTS, dose response (AID 1347063; cut-off not given, nearly all actives have AC50 up to about 30 µM;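 also: compound exposure lasted 48 hours before the viability readout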); conditions: CellTiter-Glo ATP luminescence
[4] = viability loss in pontine glioma line – cell-based, SU-DIPG-XIII, MIPE5.0, CellTiter-Glo, qHTS, dose response (AID 1347064; cut-off not given, nearly all actives have AC50 up to about 23 µM;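 also: cells exposed to compound for 48 hours before the viability read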); conditions: CellTiter-Glo ATP luminescence
[5] = viability loss in pontine glioma line – cell-based, SU-DIPG-XXV, MIPE5.0, CellTiter-Glo, qHTS, dose response (AID 1347065; cut-off not given, nearly all actives have AC50 up to about 26 µM;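 also: cells exposed to compound for 48 hours before ATP readout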); conditions: CellTiter-Glo ATP luminescence
[6] = growth inhibition of DIPG cells – cell-based, MIPE4.0 library, CellTiter-Glo luminescence, qHTS (AID 1347066; cut-off not given, nearly all actives have AC50 up to about 30 µM;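 also: cells exposed to compound for 48 hours before readout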); conditions: SU-DIPG-VI viability, CellTiter-Glo ATP luminescence
[7] = JHH-DIPG-1 glioma cell viability, MIPE5.0 library, CellTiter-Glo luminescence, qHTS (AID 1347067; cut-off not given, nearly all actives have AC50 up to about 26 µM;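 also: cells exposed to compound for 48 hours before readout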); conditions: JHH-DIPG-1 glioma viability, CellTiter-Glo ATP luminescence
[8] = growth inhibition of DIPG cells – cell-based, MIPE5.0 library, qHTS (AID 1347068; cut-off not given, nearly all actives have IC50 up to about 30 µM;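 also: cells exposed to compound for 48 hours before viability readout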); conditions: SU-DIPG-XXV viability
[9] = viability loss with induced miR-34 in A549 – imaging, A549 dox-inducible miR-34, nuclei and caspase counts, primary screen (AID 1347080;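 active = compounds whose cell count with miR-34 switched on is under 0.7 times the count with it off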); conditions: A549 miR-34 inducible, Hoechst nuclei count, 48 h
[10] = compounds altering HSF1 focus formation in cells – imaging, Selleck Cancer Library (AID 1347162; in the data active = plate-normalised HSF1 focus index below about 0.46); conditions: human cells, HSF1 nuclear foci imaging, at 10 µM; SSMD: measured here: HSF1 foci SSMD mean; cell count: measured here: cell number; plate-normalised HSF1 focus index: stronger effect = lower value
[11] = MELAS cybrid and Rieske KO viability enhancers – cell-based, MELAS cybrids, Rieske KO mouse fibroblasts, CellTiter-Glo, primary screen (AID 1508586;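 active = mean z-score across replicates of 1.96 or higher in either the MELAS or the Rieske mutant cell line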;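 also: z relative to plate mean and SD of compound and empty wells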); conditions: low glucose
[12] = drug combination growth inhibition, ovarian cancer – cell-based, oncology-focused library, rucaparib conditional, profiling panel (AID 1508598); conditions: patient-derived ovarian cancer cells, CellTiter-Glo viability, 144 h, stronger effect = lower value
[13] = stronger effect = lower value, cell number ratio, induced over uninduced
[14] = measured here: relative caspase fold change +Dox/-Dox
[15] = measured here: total cells with miR-34 induction, stronger effect = lower value
[16] = measured here: total cells without miR-34 induction
[17] = MELAS cybrid survival, CellTiter-Glo 48 h, stronger effect = higher value
[18] = Rieske KO mouse fibroblast survival, CellTiter-Glo 72 h
[19] = at 0.000305 µM, OCI-C5x cells, with rucaparib 10 µM, 100% = cells with rucaparib alone
[20] = at 0.000305 µM, OCI-C5x cells, without rucaparib
[21] = at 0.000305 µM, OCI-P5x cells, with rucaparib 20 µM, 100% = cells with rucaparib alone
[22] = at 0.000305 µM, OCI-P5x cells, without rucaparib
[23] = at 0.00122 µM, OCI-C5x cells, with rucaparib 10 µM, 100% = cells with rucaparib alone
[24] = at 0.00122 µM, OCI-C5x cells, without rucaparib
[25] = at 0.00122 µM, OCI-P5x cells, with rucaparib 20 µM, 100% = cells with rucaparib alone
[26] = at 0.00122 µM, OCI-P5x cells, without rucaparib
[27] = at 0.00488 µM, OCI-C5x cells, with rucaparib 10 µM, 100% = cells with rucaparib alone
[28] = at 0.00488 µM, OCI-C5x cells, without rucaparib
[29] = at 0.00488 µM, OCI-P5x cells, with rucaparib 20 µM, 100% = cells with rucaparib alone
[30] = at 0.00488 µM, OCI-P5x cells, without rucaparib
[31] = at 0.0195 µM, OCI-C5x cells, with rucaparib 10 µM, 100% = cells with rucaparib alone
[32] = at 0.0195 µM, OCI-C5x cells, without rucaparib
[33] = at 0.0195 µM, OCI-P5x cells, with rucaparib 20 µM, 100% = cells with rucaparib alone
[34] = at 0.0195 µM, OCI-P5x cells, without rucaparib
[35] = at 0.0781 µM, OCI-C5x cells, with rucaparib 10 µM, 100% = cells with rucaparib alone
[36] = at 0.0781 µM, OCI-C5x cells, without rucaparib
[37] = at 0.0781 µM, OCI-P5x cells, with rucaparib 20 µM, 100% = cells with rucaparib alone
[38] = at 0.0781 µM, OCI-P5x cells, without rucaparib
[39] = at 0.313 µM, OCI-C5x cells, with rucaparib 10 µM, 100% = cells with rucaparib alone
[40] = at 0.313 µM, OCI-C5x cells, without rucaparib
[41] = at 0.313 µM, OCI-P5x cells, with rucaparib 20 µM, 100% = cells with rucaparib alone
[42] = at 0.313 µM, OCI-P5x cells, without rucaparib
[43] = at 1.25 µM, OCI-C5x cells, with rucaparib 10 µM, 100% = cells with rucaparib alone
[44] = at 1.25 µM, OCI-C5x cells, without rucaparib
[45] = at 1.25 µM, OCI-P5x cells, with rucaparib 20 µM, 100% = cells with rucaparib alone
[46] = at 1.25 µM, OCI-P5x cells, without rucaparib
[47] = at 5 µM, OCI-C5x cells, with rucaparib 10 µM, 100% = cells with rucaparib alone
[48] = at 5 µM, OCI-C5x cells, without rucaparib
[49] = at 5 µM, OCI-P5x cells, with rucaparib 20 µM, 100% = cells with rucaparib alone
[50] = at 5 µM, OCI-P5x cells, without rucaparib

For `CC(C)n1nc(-c2ccc3oc(N)nc3c2)c2c(N)ncnc21`, the AC50 [1] was 9.35 µM (active), the AC50 [2] was 8.33 µM (active) and the AC50 [3] was 3.72 µM (active). The AC50 [4] was 1.18 µM (active), the AC50 [5] was 0.0661 µM (active) and the AC50 [6] was 18.7 µM (active). The AC50 [7] was 1.18 µM (active), the IC50 [8] was 4.17 µM (active) and the fold change [9, 13] was 0.877 (inactive). For the same compound, the fold change [9, 14] was 0.45, the cell count [9, 15] was 2980 and the cell count [9, 16] was 3400. The SSMD [10] was 0.57, the cell count [10] was 6620 and the plate-normalised HSF1 focus index [10] was 1.03 (inactive). The z-score [11, 17] was 2.73 (active), the z-score [11, 18] was -2.58 and the viability [12, 19] was 109% (inactive). For the same compound, the viability [12, 20] was 109% (inactive), the viability [12, 21] was 96.2% (active) and the viability [12, 22] was 92.8% (active). For the same compound, the viability [12, 23] was 113% (inactive), the viability [12, 24] was 121% (inactive) and the viability [12, 25] was 92.7% (active). The viability [12, 26] was 90.7% (active), the viability [12, 27] was 100% (inactive) and the viability [12, 28] was 123% (inactive). The viability [12, 29] was 80.8% (active), the viability [12, 30] was 79.2% (active) and the viability [12, 31] was 87.5% (active). For the same compound, the viability [12, 32] was 88.1% (active), the viability [12, 33] was 56.8% (active) and the viability [12, 34] was 52.8% (active). For the same compound, the viability [12, 35] was 70.4% (active), the viability [12, 36] was 62.2% (active) and the viability [12, 37] was 43.5% (active). The viability [12, 38] was 37.2% (active), the viability [12, 39] was 61.9% (active) and the viability [12, 40] was 55.6% (active). For the same compound, the viability [12, 41] was 36.9% (active), the viability [12, 42] was 26.5% (active) and the viability [12, 43] was 51.8% (active). For the same compound, the viability [12, 44] was 47.4% (active), the viability [12, 45] was 29% (active) and the viability [12, 46] was 22.9% (active). For the same compound, the viability [12, 47] was 39% (active), the viability [12, 48] was 31.9% (active) and the viability [12, 49] was 19.5% (active). The viability [12, 50] was 15.8% (active).

With `CCNc1cc(NC2CCC(O)CC2)nc(Nc2ccc3c(ccn3Cc3ccccc3)c2)n1` (stereo unspecified) the outcome [1] was “inactive”, the AC50 [2] was 26.4 µM (active) and the AC50 [3] was 18.7 µM (active). The AC50 [4] was 23.5 µM (active), the AC50 [5] was 16.6 µM (active) and the AC50 [7] was 23.5 µM (active).

For `CC(=O)N1CCN(CCOc2ccc(C3CCN(C4=Nn5c(nnc5C(F)(F)F)CC4)CC3)cc2)CC1`, the fold change [9, 13] was 0.859 (inactive), the fold change [9, 14] was 0.882 and the cell count [9, 15] was 5930. For the same compound, the cell count [9, 16] was 6900, the z-score [11, 17] was -0.00811 (inactive) and the z-score [11, 18] was -0.339.

In the case of `Cc1cc(Nc2nc(N[C@@H](C)c3ncc(F)cn3)ncc2Cl)n[nH]1`, the AC50 [1] is reported as 16.6 µM (active), the AC50 [2] is reported as 9.35 µM (active) and the AC50 [3] is reported as 13.2 µM (active). For the same compound, the AC50 [4] was 1.48 µM (active), the AC50 [5] was 0.661 µM (active) and the AC50 [6] was 9.35 µM (active). The AC50 [7] was 0.934 µM (active), the IC50 [8] was 1.48 µM (active) and the viability [12, 19] was 99.3% (active). The viability [12, 20] was 105% (inactive), the viability [12, 21] was 91% (active) and the viability [12, 22] was 91.4% (active). For the same compound, the viability [12, 23] was 112% (inactive), the viability [12, 24] was 112% (inactive) and the viability [12, 25] was 92.4% (active). The viability [12, 26] was 97.8% (active), the viability [12, 27] was 106% (inactive) and the viability [12, 28] was 115% (inactive). The viability [12, 29] was 102% (inactive), the viability [12, 30] was 99.3% (active) and the viability [12, 31] was 112% (inactive). The viability [12, 32] was 102% (inactive), the viability [12, 33] was 101% (inactive) and the viability [12, 34] was 99.8% (active). For the same compound, the viability [12, 35] was 102% (inactive), the viability [12, 36] was 104% (inactive) and the viability [12, 37] was 96.5% (active). The viability [12, 38] was 101% (inactive), the viability [12, 39] was 97.7% (active) and the viability [12, 40] was 102% (inactive). For the same compound, the viability [12, 41] was 85.8% (active), the viability [12, 42] was 99.9% (active) and the viability [12, 43] was 78.7% (active). The viability [12, 44] was 101% (inactive), the viability [12, 45] was 80.1% (active) and the viability [12, 46] was 86.6% (active). The viability [12, 47] was 46.6% (active), the viability [12, 48] was 55.9% (active) and the viability [12, 49] was 30.7% (active). The viability [12, 50] was 24.9% (active).
